# Results reported in PubChem BioAssay AID1347075 (National Center for Advancing Translational Sciences (NCATS), 2019).
# The whole screen tested about 400,000 compounds, of which about 5,500 (1.4%) were called active. A call without a number means that no potency is given here. About 9% were inconclusive and are not listed. This is one part of a sample in which actives are shown more often than they occur. Calls follow the shape of the dose curve; as a rule, active = well fitted cell-killing curve with a large enough effect; inconclusive = small, poorly fitted or top-dose-only effect, or effect the other way; inactive = flat fitted curve, though single readings scatter.
# Experiment: qHTS assay for MDR1-selective chemotherapeutics: Primary screen using the parental adenocarcinoma cell KB-3-1; also: nearly all actives have a fitted effect of over 60% in size
# Settings: KB-3-1 viability, CellTiter-Glo ATP luminescence, 72 h; series mostly up to 46.1 µM
# Outline: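 Cells are dispensed, compounds pinned in, plates held at 37 °C for 72 h, then CellTiter-Glo is added and luminescence read after 10 minutes. Cell line: parental KB-3-1 in phenol-red-free DMEM, 10% FBS.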
# Potency is read from the fitted curve at half-maximal effect.
row,Structure (SMILES),Potency
1,COc1cccc(C(=O)Nc2ccc(N3CCN(C(=O)c4ccco4)CC3)cc2)c1,4.61 µM (active)
2,CCc1cc2c(NC(Cc3ccccc3)C(=O)O)ncnc2s1 (stereo not given),inactive
3,CCOC(=O)c1cc(-c2sc(NC(=O)c3ccccc3)nc2C)n(CCO)n1,inactive
4,Cc1cccc(C(=O)N2CCc3cc(CNC(=O)Cc4ccc(F)cc4)ccc32)c1,inactive
5,N#CC(C#N)=CN=c1ccn(Cc2ccc(Cl)cc2Cl)cc1,16.4 µM (active)
6,Nc1nc(N)c(N=O)c(N)n1,inactive
7,O=C(Nc1ccc(S(=O)(=O)N2CCc3ccccc3C2)cc1)c1ccccc1,18.4 µM (active)
8,COc1ccc(-c2nn(CC(=O)NC3CCCC3)c3c2cnc2ccc(F)cc23)cc1,inactive
9,COc1ccc(-c2c(C)cc3oc(=O)cc(-c4ccccc4)c3c2C)cc1C=O,inactive
10,O=C(Cc1ccccc1)N/N=C/c1ccc(Cl)cc1Cl,inactive
11,CC(OC(=O)CN1C(=O)c2ccccc2C1=O)C(=O)c1ccccc1 (stereo not given),inactive
12,O=C(NNC(=O)c1ccc(Cl)nc1)c1ccc(Br)cc1,inactive
13,COCCn1cnc2c1c(=O)n(Cc1ccc(Br)cc1)c(=O)n2Cc1ccccc1,inactive
14,C[C@H]1CN(c2ccc(Br)cc2)C(=O)[C@@H]1CC(=O)Nc1ccc(Br)cc1,inactive
15,COCCn1c(SCC(=O)c2cc(C)ccc2C)nc2cc(C(=O)NC3CCCC3)ccc2c1=O,inactive
16,CCn1c(=O)c2cc(C(=O)NCCc3ccc(Cl)cc3)sc2c2ccccc21,inactive
17,CCOc1ccc(-c2n[nH]c3c2C(c2ccccc2OC)N(c2ccc(Br)cc2)C3=O)cc1 (stereo not given),inactive
18,CC(=O)c1ccc(NC(=O)COc2ccccc2-c2nc(-c3ccccc3)no2)cc1,inactive
19,COc1cc(NC(=O)c2nn(-c3ccc(C)cc3)c(=O)c3c2c2ccccc2n3C)cc(OC)c1OC,inactive
20,COc1ccc2cc(C3=CC(=O)C[C@H](c4ccc5c(c4)OCO5)C3)ccc2c1,inactive
21,O=C(c1ccco1)N(Cc1cccs1)c1ccc(O)cc1,inactive
22,O=C(OC12CC3CC(CC(C3)C1)C2)c1ccc(NCc2cc(O)ccc2O)cc1,7.31 µM (active)
23,COc1cc(-c2noc(C3CCCN(S(=O)(=O)c4cccc(Cl)c4)C3)n2)cc(OC)c1OC (stereo not given),inactive
24,COc1ccccc1/C=N/N1CCN(Cc2ccccc2Cl)CC1,inactive
25,COc1cccc2c1C(=O)c1c(O)c3c(c(O)c1C2=O)CC(O)(C(C)=NNC(=O)c1ccc(Cl)c(Cl)c1)CC3OC1CC(N)C(O)C(C)O1 (stereo not given),2.06 µM (active)

row,Structure (SMILES),Potency
1,O=C(CSc1oc(-c2ccccc2)nc1S(=O)(=O)c1ccc(Br)cc1)NC1CCCCC1,inactive
2,C[n+]1ccc(/C=C/c2c[nH]c3ccccc23)cc1,1.16 µM (active)
3,O=C(CSc1cn(CC(=O)N2CCOCC2)c2ccccc12)Nc1ccccc1,inactive
4,Cc1ccc(Nc2c(-c3ccc(C)s3)nc3ccccn23)cc1,inactive
5,COc1ccc(OC)c(-c2noc(N3CCN(c4cc(Cl)ccc4C)CC3)n2)c1,inactive
6,Cc1nn(C(C)C(=O)NCCc2ccccc2)c(=O)c2c1sc1ccccc12 (stereo not given),inactive
7,COc1ccc(OC)c(CNC(=O)Cn2nc(C)c3c(C)n(-c4ccccc4)nc3c2=O)c1,inactive
8,CN(N=O)c1ccc(C=C2c3ccccc3-c3ccccc32)cc1,inactive
9,O=C(CO/N=C/c1ccccc1O)NNC(=O)c1ccccc1Cl,inactive
10,CC1=Nc2cc(C(=O)N3CCC(C)CC3)ccc2Sc2ccc(Cl)cc21,inactive
11,CCOC(=O)c1cc2c(ccn2C)n1CC(=O)N1CCC(C)CC1,23.1 µM (active)
12,CCOc1cc(NC(=O)Nc2ccccc2)c(OCC)cc1NC(=O)CC,inactive
13,Cc1ccc(NC(=O)Nc2sc3nc4n(c(=O)c3c2C)CCC(C)CC4)c(Cl)c1 (stereo not given),inactive
14,O=S(=O)(c1ccc2c(c1)OCCO2)N1CCc2ccccc21,inactive
15,COC(=O)c1cc(NC(=O)CCS(=O)(=O)c2cc(Br)cc3c2N(C(=O)C2CC2)CC3)cc(C(=O)OC)c1,inactive
16,COc1ccccc1C(=O)Nc1ccc(C)c(S(=O)(=O)N2CCCCC2)c1,inactive
17,COc1ccccc1C(c1nnnn1C(C)(C)C)N1CCN(Cc2ccccc2)CC1 (stereo not given),inactive
18,Cc1cccc(CN2Cc3cccc4c3[C@H](C=CC4)CC2=S)c1,inactive
19,O=C1CCc2cc(S(=O)(=O)Nc3cccc(Oc4ccccc4)c3)ccc2N1,inactive
20,O=C(Nc1ccc2nc(SCCOc3ccccc3)sc2c1)c1ccco1,inactive
21,Cc1c(Nc2cc(N3CCCC(C)C3)c3nonc3c2[N+](=O)[O-])c(=O)n(-c2ccccc2)n1C (stereo not given),inactive
22,COc1ccc(-c2csc(-c3c(N)c(C(=O)c4ccc(OC)c(OC)c4)n4ccccc34)n2)cc1,inactive
23,O=C(NNC(=O)c1cc(S(=O)(=O)N2CCCCC2)ccc1Cl)c1ccccc1O,inactive
24,COc1ccccc1-c1noc(-c2ccc(NCc3ccccc3)c([N+](=O)[O-])c2)n1,inactive
25,CCOc1ccc(Nc2nc3c(S(=O)(=O)c4cccc(Cl)c4)nnn3c3ccsc23)cc1,inactive

row,Structure (SMILES),Potency
1,CCN(CC)S(=O)(=O)c1nnc(NC(=O)COc2ccccc2Cl)s1,inactive
2,Cc1ccccc1-c1cc(C(=O)NCc2cccs2)n(CC2CC(c3cccnc3)=NO2)n1 (stereo not given),18.4 µM (active)
3,CCN(CC)c1ccc(NC(=O)CN2CCN(CC(=O)Nc3ccc(Cl)cc3)CC2)cc1,inactive
4,Cc1ccc(NC2=C(c3ccc(C(F)(F)F)cc3)C(=O)c3ccccc32)cc1F,inactive
5,Cc1ccc(S(=O)(=O)CCC(=O)OCC(=O)N(C)Cc2ccccc2)cc1,inactive
6,CC(=O)Nc1ccc(Nc2c3ccccc3nc3ccccc23)cc1,4.61 µM (active)
7,Cc1cccc(-n2c(=O)c3c(c4cc(C)ccc4n3C)n(CC(=O)Nc3ccccc3Cl)c2=O)c1,inactive
8,CCc1nc2ccc(C(=O)N3CCN(c4cc(Cl)ccc4C)CC3)cc2nc1CC,inactive
9,CCOc1[nH]n(-c2ccc(Cl)cc2)c(=O)c1C=Nc1ccc(O)cc1,18.4 µM (active)
10,CC(NC(=O)c1cccc2ccccc12)c1ccc2c(c1)CCCC2 (stereo not given),10.3 µM (active)
11,CCOC(=O)c1c(NC(=O)CSc2cn(CCNC(=O)c3cccc(C(F)(F)F)c3)c3ccccc23)sc2c1CCC2,inactive
12,CCn1c(SCC(=O)NC2CC2)nnc1-c1ccccc1OC,inactive
13,COc1cc(C(O)c2nc(-c3cccc(C(=O)O)c3)cs2)ccc1F (stereo not given),inactive
14,CCOC(=O)c1c(C)[nH]c(C(=O)COc2ccc3c(c2)OCO3)c1C,inactive
15,CCOC(=O)c1ccc(N2C(=O)c3n[nH]c(-c4ccco4)c3C2c2ccc(O)cc2)cc1 (stereo not given),inactive
16,O=c1oc2ccccc2cc1-c1cn(-c2ccccc2)c(=S)[nH]1,3.66 µM (active)
17,CC(=O)N1CCCc2cc(S(=O)(=O)N3CCC(C(=O)NCc4ccc(C)cc4)CC3)ccc21,inactive
18,O=C(CSc1nnc(-c2ccncc2)n1-c1ccccc1)Nc1ccc(Cl)c(Cl)c1,inactive
19,O=C(Cc1cccs1)N1CCCC(c2nc(-c3ccc(S(=O)(=O)N4CCCC4)cc3)no2)C1 (stereo not given),inactive
20,Clc1ccc(CSc2nncn3c2cc2occc23)cc1,inactive
21,CCOC(=O)c1ccc2c(c1)nc(C)n2CC,inactive
22,O=C(Nc1cc(-c2nc3ccccc3o2)ccc1Cl)c1cc([N+](=O)[O-])ccc1N1CCOCC1,inactive
23,Cc1cc2nc(NC(=O)c3ccc(S(=O)(=O)N4CCOCC4)cc3)sc2cc1C,inactive
24,O=C1CCCN1C(=O)COc1ccc([N+](=O)[O-])cc1,inactive
25,COc1ccc(C(C#N)=C2C=CC(=NO)c3ccccc32)cc1,0.82 µM (active)

row,Structure (SMILES),Potency
1,CN(C)S(=O)(=O)c1ccc(C(=O)N(Cc2cccnc2)c2nc3c(F)cc(F)cc3s2)cc1,inactive
2,COc1cc(C(=O)N(Cc2ccc(C(C)C)cc2)C2CCS(=O)(=O)C2)cc(OC)c1OC (stereo not given),inactive
3,COc1ccccc1CNC(=O)CS(=O)(=O)c1cccc2nsnc12,inactive
4,COc1ccccc1OCc1ccc(C(=O)NC(C)c2ccccc2)o1 (stereo not given),inactive
5,O=C(CCc1ccccc1)NCc1ccc2c(c1)CCN2C(=O)c1ccccc1,inactive
6,Cc1ccccc1-c1nc2cc(NC(=O)c3cccc(OCCC(C)C)c3)ccc2o1,inactive
7,CCCCCCCCn1c2c(c(=N)c3c1CCC3)CCCC2,0.411 µM (active)
8,CCN(CC)CCOc1ccc2c(c1)C(=NNC(=O)c1ccccn1)c1cc(OCCN(CC)CC)ccc1-2,14.6 µM (active)
9,COc1ccccc1N1CCN(C(=O)c2cc(=O)c3cc(C)cc(C)c3o2)CC1,0.206 µM (active)
10,CCOC(=O)N1CCN(C(=O)COCc2cc(-c3ccc4c(c3)OCO4)on2)CC1,inactive
11,CCOc1n[nH]c(-c2ccccc2)n1,inactive
12,COc1cc2c(-c3ccc4c(c3)OCO4)c(-c3ccsc3)oc(=O)c2cc1OC,inactive
13,CCN(CC)S(=O)(=O)c1ccc(N(C)Cc2ccc(C(F)(F)F)cc2)nc1,10.3 µM (active)
14,Cc1ccc(OCC(=O)Nc2ccc(Cl)c(-c3nc4ccccc4[nH]3)c2)cc1C,inactive
15,CCOC(=O)C(Cc1ccccc1)NC(=O)CCc1c(C)nc2c(c(C)nn2-c2ccc(C)c(C)c2)c1C (stereo not given),inactive
16,CC(=O)c1c(C)oc2ccc(NS(=O)(=O)c3ccccc3)cc12,inactive
17,Cc1[nH]n(-c2cccc(Cl)c2)c(=O)c1/C=N/n1c(C)nc2ccccc2c1=O,10.3 µM (active)
18,O=C(CCNC(=O)c1ccc(Cl)cc1)NC1CCCc2ccccc21 (stereo not given),7.31 µM (active)
19,COc1ccc2cc(CNc3ccc(OC)c(OC)c3)c(=O)n(CC(=O)Nc3ccccc3F)c2c1,inactive
20,O=C(Nc1ccc2c(c1)CCC2)c1cccc(S(=O)(=O)N2CCN(c3ccc(F)cc3)CC2)c1,inactive
21,CSc1ccc(CCNC(=O)c2ccc3c(c2)nc2n3CCOC2)cc1,inactive
22,Cc1cccc(Nc2nc(C)nc(N)c2S(=O)(=O)c2ccccc2)c1,inactive
23,Cc1cc(C)cc(Nc2ncnc3onc(-c4ccc(F)cc4)c23)c1,inactive
24,O=C(Nc1nnc(Cc2ccc(Cl)cc2)s1)c1ccncc1,inactive
25,CC(Nc1nc(N2CCCC2)nc2ccccc12)c1ccccc1 (stereo not given),16.4 µM (active)
